The results in this text go back to PubChem BioAssay (NCATS).

Assay [1] addresses Rap guanine nucleotide exchange factor 3 (Homo sapiens) (UniProt O95398). Description: Confirmatory qHTS for antagonist of cAMP-regulated guanine nucleotide exchange factor 3 (EPAC1) (AID 1645880).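 For activity, negative = inhibition: plate controls were DMSO only for no effect and full effect of the ATA control for full effect.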 Note: nearly all actives have a fitted effect of over 55% in size. Note: potency is the fitted concentration of half-maximal effect. Particulars: EPAC1 Rap1B-BODIPY-GDP exchange, fluorescence; activity, negative = inhibition: at 115 µM (top of the series). A digest of the protocol:
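Nucleotide exchange uses 100 nM EPAC1, 250 nM RAP1B-BODIPY-GDP and 50 uM GDP, with compounds in a concentration-titration series. After 5 min at room temperature, fluorescence (480 nm ex/540 nm em) is read every 5 min for 30 min. Data are normalized to control ATA and DMSO.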

For assay [2] the target is unchanged. The assay is described as follows: Confirmatory qHTS for agonist of cAMP-regulated guanine nucleotide exchange factor 3 (EPAC1) (AID 1645881; note: nearly all actives have a fitted effect of over 75% in size; note: potency is the fitted concentration of half-maximal effect;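 for activation: EPAC1 catalysed release of BODIPY-GDP from Rap1B seen as fluorescence loss; 100% = effect of cAMP agonist control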). (In general: qHTS replaces the single test concentration by a dilution series.)
For assay [3], the target named is Rap guanine nucleotide exchange factor 4 (Homo sapiens) (UniProt Q8WZA2). Description: Confirmatory qHTS for agonist of cAMP-regulated guanine nucleotide exchange factor 4 (EPAC2) (AID 1645884). For activation: % is set by controls: 0 for no effect and ±100 for the full control effect.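 Note: nucleotide exchange releases bodipy-GDP from Rap1 and this lowers its fluorescence; nearly all actives have a fitted effect of over 65% in size.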 Note: potency is the fitted concentration of half-maximal effect.
Assay [4] has the same target. Description: Confirmatory qHTS for antagonist of cAMP-regulated guanine nucleotide exchange factor 4 (EPAC2) (AID 1645885). For activity change, negative = inhibition: % is set by controls: 0 for no effect and ±100 for the full control effect. Note: nearly all actives have a fitted effect of over 25% in size. Note: potency is the fitted concentration of half-maximal effect.
For assay [5], the target named is Rap guanine nucleotide exchange factor 3 (Homo sapiens) (UniProt O95398). Description: Counterscreen qHTS for antagonist of cAMP-regulated guanine nucleotide exchange factor 3 (EPAC1) (AID 1645888).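 Note: fluorescence loss as bound BODIPY-GDP is released from Rap1B; % of control where 0% means no effect.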 A digest of the protocol:
(§1)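 Rap1B–BODIPY-GDP (250 nM) with 50 uM GDP; compounds pin-transferred to 9.74 nM–152 uM final (activator) or from 7.32 nM upwards (inhibitor). Fluorescence Ex/Em 480/540 nm read at 5 and 30 min, then after adding cAMP or buffer, at room temperature.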

For assay [6] the target is unchanged. Description: Counterscreen qHTS for agonist of cAMP-regulated guanine nucleotide exchange factor 3 (EPAC1) (AID 1645889). For activation: % of control where 0% means no effect. Note: nearly all actives have a fitted effect of over 40% in size. Note: potency is the fitted concentration of half-maximal effect. In short, it runs like this: as §1
A general note: A counterscreen serves to expose hits that act by an unwanted route or on another target.

Molecules are shown by their SMILES. Records with an inconclusive call do not appear. A number with no mark means an inactive call. Active and inactive are the calls of the source. Calls come from the whole dose curve; as a rule, active = well fitted curve in the direction sought with a large enough effect; inconclusive = small, poorly fitted or top-dose-only effect, or another doubt; inactive = no such curve, though single readings can be large; an effect the other way counts as inactive or inconclusive.

Sequence of Rap guanine nucleotide exchange factor 4 (Homo sapiens) (Q8WZA2 whole entry, looked up): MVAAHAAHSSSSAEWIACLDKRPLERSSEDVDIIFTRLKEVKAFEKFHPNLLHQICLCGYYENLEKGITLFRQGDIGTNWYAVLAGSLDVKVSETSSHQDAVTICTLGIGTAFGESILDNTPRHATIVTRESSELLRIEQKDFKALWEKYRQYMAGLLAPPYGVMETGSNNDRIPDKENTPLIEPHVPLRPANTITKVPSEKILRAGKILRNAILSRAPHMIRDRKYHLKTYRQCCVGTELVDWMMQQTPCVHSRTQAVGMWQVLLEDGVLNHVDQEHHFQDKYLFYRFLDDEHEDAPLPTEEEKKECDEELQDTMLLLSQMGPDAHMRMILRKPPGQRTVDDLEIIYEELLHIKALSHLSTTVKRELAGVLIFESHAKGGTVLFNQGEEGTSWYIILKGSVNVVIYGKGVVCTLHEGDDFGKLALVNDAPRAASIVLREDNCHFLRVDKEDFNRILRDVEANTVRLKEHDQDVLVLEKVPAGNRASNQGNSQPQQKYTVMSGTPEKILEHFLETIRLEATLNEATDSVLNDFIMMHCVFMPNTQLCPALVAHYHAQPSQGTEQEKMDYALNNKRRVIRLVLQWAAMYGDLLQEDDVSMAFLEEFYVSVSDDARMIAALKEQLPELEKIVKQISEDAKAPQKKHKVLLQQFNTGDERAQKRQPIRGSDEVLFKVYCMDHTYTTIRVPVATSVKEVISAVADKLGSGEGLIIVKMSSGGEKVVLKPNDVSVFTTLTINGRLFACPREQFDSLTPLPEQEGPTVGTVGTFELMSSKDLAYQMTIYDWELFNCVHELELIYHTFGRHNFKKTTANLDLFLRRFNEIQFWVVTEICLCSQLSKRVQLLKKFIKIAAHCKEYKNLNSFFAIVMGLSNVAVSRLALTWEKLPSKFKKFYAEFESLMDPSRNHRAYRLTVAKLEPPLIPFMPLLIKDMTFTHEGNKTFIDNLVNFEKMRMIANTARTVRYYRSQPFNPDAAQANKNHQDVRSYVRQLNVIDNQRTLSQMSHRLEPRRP
Sequence of Rap guanine nucleotide exchange factor 3 (Homo sapiens) (O95398 whole entry, looked up): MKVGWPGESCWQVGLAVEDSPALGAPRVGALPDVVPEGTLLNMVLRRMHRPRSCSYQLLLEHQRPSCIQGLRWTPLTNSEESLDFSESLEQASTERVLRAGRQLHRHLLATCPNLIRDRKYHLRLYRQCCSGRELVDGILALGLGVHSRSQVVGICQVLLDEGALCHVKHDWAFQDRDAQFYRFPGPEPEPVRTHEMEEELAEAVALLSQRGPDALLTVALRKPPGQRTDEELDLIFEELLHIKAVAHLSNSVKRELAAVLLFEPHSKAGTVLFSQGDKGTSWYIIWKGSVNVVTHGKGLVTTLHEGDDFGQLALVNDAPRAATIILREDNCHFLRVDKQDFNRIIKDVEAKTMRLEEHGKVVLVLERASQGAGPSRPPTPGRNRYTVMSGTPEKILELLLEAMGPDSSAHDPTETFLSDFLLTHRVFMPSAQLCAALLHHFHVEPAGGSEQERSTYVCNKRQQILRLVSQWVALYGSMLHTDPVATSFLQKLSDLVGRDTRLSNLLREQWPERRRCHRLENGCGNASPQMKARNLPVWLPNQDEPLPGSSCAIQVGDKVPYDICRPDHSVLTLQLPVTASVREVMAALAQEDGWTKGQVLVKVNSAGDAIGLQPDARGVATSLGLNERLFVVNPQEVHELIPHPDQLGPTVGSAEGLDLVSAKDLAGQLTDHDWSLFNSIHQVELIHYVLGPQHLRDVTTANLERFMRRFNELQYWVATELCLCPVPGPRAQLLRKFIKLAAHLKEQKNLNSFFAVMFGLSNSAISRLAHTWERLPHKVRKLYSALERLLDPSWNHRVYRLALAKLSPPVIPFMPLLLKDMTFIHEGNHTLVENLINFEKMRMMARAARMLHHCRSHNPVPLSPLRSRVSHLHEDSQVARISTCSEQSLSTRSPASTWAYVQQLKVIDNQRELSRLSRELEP

Regarding `O=C(N/N=C/c1ccc(-c2ccc(Cl)c(C(=O)O)c2)o1)c1cc2c(ccc3ccccc32)o1`, the Potency in assay [1] is 12.6 µM (active). The Potency result in assay [2] and in assay [4] was “inactive” in each case. Also, the activation in assay [3] was 0.332% [at 17.1 µM, percent relative to cAMP agonist control]; in assay [6], 12% [at 30.8 µM]. Also, the activity change, negative = inhibition in assay [5] is -35.1% [at 30.8 µM].

`COc1ccc(Cl)cc1NC(=O)CN1CCc2ccccc21`: the Potency result in assay [1], in assay [2] and in assay [4] was “inactive” throughout. For the same molecule, the activation was 2.78% [at 17.1 µM, percent relative to cAMP agonist control] in assay [3] and 14.8% [at 30.8 µM] in assay [6]. For the same molecule, the activity change, negative = inhibition in assay [5] was -6.37% [at 30.8 µM].

On to `CSc1ccc(/C=N/NC(=O)CN2CCN(Cc3ccc(Cl)cc3)CC2)cc1`, for which the Potency entry in assay [1], in assay [2], in assay [3], in assay [4], in assay [5] and in assay [6] was “inactive” throughout.

For the molecule `COC(=O)c1cc2sc(C)cc2n1Cc1ccc(F)cc1Cl`, the Potency result in assay [1], in assay [2], in assay [3], in assay [4], in assay [5] and in assay [6] was “inactive” throughout.

In the case of `Cc1ccc(C)c(S(=O)(=O)Nc2ccc(C(=O)NCC(c3ccco3)N(C)C)cc2)c1` (stereo not drawn), the Potency entry in assay [1], in assay [2] and in assay [4] was “inactive” throughout. In addition, the activation is 5.83% [at 17.1 µM, percent relative to cAMP agonist control] in assay [3] and 6.54% [at 30.8 µM] in assay [6]. Further, the activity change, negative = inhibition in assay [5] was -1.62% [at 30.8 µM].

Turning to `CCN(CC)c1ccc2cc(-c3nc(-c4cccs4)no3)c(=O)oc2c1`, the Potency entry in assay [1] and in assay [5] was “inactive” throughout. Further, the Potency in assay [2] was 100 µM (active); in assay [3], 35.5 µM (active); in assay [4] it was 3.38 µM (active); in assay [6] it was 79.4 µM (active).

Take `CCN(CC)c1ccc2c(c1)OC(N)=C(C#N)C2c1cccnc1` (stereo not drawn): the Potency result in assay [1] and in assay [5] was “inactive” in each case. The Potency in assay [2] was 89.1 µM (active); in assay [3] it was 100 µM (active); in assay [4] it was 75.7 µM (active); in assay [6], 35.5 µM (active).

For `CC(=O)Nc1c(C)nn(-c2ccccc2)c1N1CCC(C(=O)NCc2cccc(F)c2)CC1`, the Potency entry in assay [1], in assay [2], in assay [3], in assay [4], in assay [5] and in assay [6] was “inactive” in each case.

As to `CCc1nnc(NS(=O)(=O)c2ccc(NC(=S)NC(=O)c3ccc(Br)cc3)cc2)s1`, the Potency is 60.1 µM (active) in assay [1] and 75.7 µM (active) in assay [4]. Also, the Potency entry in assay [2], in assay [3], in assay [5] and in assay [6] was “inactive” throughout.

As for `CCC(C)(C)NC(=O)C(c1ccccn1)N(C(=O)c1csnn1)C1CCCCC1` (stereo not drawn), the Potency result in assay [1], in assay [2], in assay [3], in assay [4], in assay [5] and in assay [6] was “inactive” each time.

As for `Cc1csc2nc(CNS(=O)(=O)c3ccc4c(c3)CCCC4)cn12`, the Potency entry in assay [1], in assay [2] and in assay [4] was “inactive” throughout. The activation in assay [3] is -3.4% [at 17.1 µM, percent relative to cAMP agonist control]; in assay [6] it was -8.72% [at 30.8 µM]. Further, the activity change, negative = inhibition in assay [5] was -30.8% [at 30.8 µM].

Take `Cc1c2cn[nH]c(=O)c2c(C)n1-c1ccccc1`: the Potency entry in assay [1], in assay [2], in assay [3], in assay [4], in assay [5] and in assay [6] was “inactive” throughout.

Take `C/C(CC(=O)Nc1ccc2ccccc2c1)=N\NC(=O)c1ccc(O)c(O)c1`: the Potency in assay [1] was 53.6 µM (active). Further, the Potency entry in assay [2], in assay [3], in assay [4], in assay [5] and in assay [6] was “inactive” in each case.

As to `Cc1ccc(S(=O)(=O)CCC(=O)Nc2sccc2C#N)cc1`, the Potency result in assay [1], in assay [2] and in assay [4] was “inactive” in each case. Besides, the activation in assay [3] was 6.67% [at 17.1 µM, percent relative to cAMP agonist control]; in assay [6], 34.4% [at 30.8 µM]. In addition, the activity change, negative = inhibition in assay [5] was -10.4% [at 30.8 µM].

For `COc1cccc(-c2nc(SCC(=O)Nc3nc(-c4ccccc4)c(C)s3)[nH]c(=O)c2C#N)c1`, the Potency in assay [1] is 75.7 µM (active). The Potency result in assay [2], in assay [3], in assay [4], in assay [5] and in assay [6] was “inactive” each time.

For the molecule `Cc1ccc(Cc2cnc(N3C(=N)SC(c4ccccc4)C3=O)s2)cc1` (stereo not drawn), the Potency result in assay [1], in assay [2] and in assay [4] was “inactive” each time. In addition, the activation in assay [3] was 9.77% [at 17.1 µM, percent relative to cAMP agonist control]; in assay [6] it was 27.7% [at 30.8 µM]. Besides, the activity change, negative = inhibition in assay [5] was -12.3% [at 30.8 µM].

For the molecule `CCc1nc2c(OCc3ccc(C(=O)N(C)C)cc3)cccn2c1N(C)C(=O)c1ccc(C)cc1`, the Potency result in assay [1], in assay [2] and in assay [4] was “inactive” each time. The activation is 2.55% [at 17.1 µM, percent relative to cAMP agonist control] in assay [3] and 21.1% [at 30.8 µM] in assay [6]. Also, the activity change, negative = inhibition in assay [5] is -28.5% [at 30.8 µM].

Turning to `CC[C@]12c3[nH]c4cc(-c5ccco5)ccc4c3CCN1C(=O)[C@@H](CC(=O)NCCCOC)C[C@@H]2C(=O)N1CCN(C(=O)C2CC2)CC1`, the Potency result in assay [1], in assay [2] and in assay [4] was “inactive” throughout. Further, the activation was 9.39% [at 17.1 µM, percent relative to cAMP agonist control] in assay [3] and -1.13% [at 30.8 µM] in assay [6]. Also, in assay [5], the activity change, negative = inhibition is -21.4% [at 30.8 µM].
